# HepG2 viability: kills HepG2 cells in TGF-b inhibitor counter-screen. HepG2 CAGA-GFP viability, ATP luminescence, 18 h. Potency, µM (series often up to 46.1 µM), hits mostly cytotoxic. 410,000 compounds, 0.76% hits
#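 CellTiter-Glo luminescence gave cytotoxicity after 18 hours at 37 degrees C. The cells were HepG2 CAGA-GFP in 1% FBS DMEM, stimulated with 500 pg/mL TGF-beta after compound addition. %Activity was normalised to no-cell wells (complete cell-killing) and DMSO (no toxicity), and curves were fitted and classified.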
# TDP1 cell noCPT: qHTS for Inhibitors of human tyrosyl-DNA phosphodiesterase 1 (TDP1): qHTS in cells in absence of CPT | Potency, µM (highest dose often 46.2 µM), hits mostly inhibitors | 420,000 compounds, 15% hits | DT40 Tdp1-/- hTDP1 cells, no CPT, ATP luminescence, 48 h; note: nearly all actives have a fitted effect of over 55% in size
#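 Chicken DT40 Tdp1-/- cells stably complemented with human TDP1 were seeded at 400 cells/well with DMSO in place of 20 nM camptothecin. After compound pinning, cells grew at least 48 hr at 37 °C; viability read by CellTiter-Glo luminescence.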
# TGFb inhibitor: TGF-b pathway inhibition | 410,000 compounds, 1.2% hits | Potency, µM (series often up to 46.1 µM), hits mostly inhibitors | HepG2 CAGA-GFP TGF-b/SMAD3 reporter, GFP fluorescence, 18 h; TGF-beta stimulated, 500 pg/mL final; note: nearly all actives have a fitted effect of over 65% in size
#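 Cell-based qHTS in HEPG2 carrying a CAGA-GFP Smad reporter; compounds added before 500 pg/mL final TGF-beta, 18 h incubation at 37 degrees C, GFP fluorescence quantified per cell by imaging cytometry.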
# HT1080NT lethal: kills 2HG-producing HT-1080-NT fibrosarcoma cells | 360,000 compounds, 1.6% hits | AID 686970 | Potency, µM (highest dose often 46.1 µM), most hits filed as cytotoxic | HT-1080-NT fibrosarcoma viability, CellTiter-Glo ATP luminescence, 48 h;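 note: NT is the 2HG producing partner of a matched IDH1 knockdown line; nearly all actives have a fitted effect of over 55% in size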
#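 HT-1080-NT; 750 cells/well; 5% FBS RPMI; 48 h compound, 37 degrees C; CellTiter-Glo luminescence; curve fitting and curve-class assignment.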
# HT1080 IDH1KD tx: toxicity to HT-1080 IDH1 knockdown cells (counter line) | HT-1080 IDH1 knockdown viability, ATP luminescence, 48 h | Potency, µM (titrated, usually from 46.1 µM), actives largely listed as cytotoxic | 360,000 compounds, 2% hits
#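 Assay cells: HT-1080 with IDH1 knockdown, 750 per well, RPMI/5% FBS. Exposure: 48 h at 37 °C following 2 h pre-incubation. Read: CellTiter-Glo luminescence; fitted concentration-response, curve class assigned.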
# DT40 TDP1 CPT: growth inhibition of DT40 Tdp1-/-;hTDP1 cells with camptothecin (screen for TDP1 inhibitors). chicken DT40 Tdp1-/-;hTDP1 cells + 20 nM CPT, ATP luminescence, 48 h. Potency, µM (doses to about 46.2 µM), usual class: inhibitors. 420,000 compounds, 12% hits. AID 686979; note: nearly all actives have a fitted effect of over 55% in size
#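 Chicken DT40 Tdp1-/- cells stably complemented with human TDP1 were seeded at 400 cells/well in medium containing 20 nM camptothecin, exposed to pin-transferred compounds, and grown at 37 °C for at least 48 hr. Viability was read as ATP luminescence.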
# Numbers stand for hits; 0 = inactive; ? = inconclusive; - = not tested or not shown; [ ] = another dose, or the depositor's remark. Shown are actives, neighbours in structure and some others; about 17% of the full set was active somewhere. Calls come from the whole dose curve; as a rule, active = well fitted curve in the direction sought with a large enough effect; inconclusive = small, poorly fitted or top-dose-only effect, or another doubt; inactive = no such curve, though single readings can be large; an effect the other way counts as inactive or inconclusive.
SMILES,HepG2 viability,TDP1 cell noCPT,TGFb inhibitor,HT1080NT lethal,HT1080 IDH1KD tx,DT40 TDP1 CPT
O=S(=O)(NCc1ccc(Cl)cc1)c1ccc(N2CCCCS2(=O)=O)cc1,0,8.2µM,?,-,-,11.6µM
CCOC(=O)[C@@H]1[C@H]2COc3ccccc3[C@@H]2N2C(=O)N(c3ccc(C(F)(F)F)cc3)C(=O)[C@]12C,0,?,0,0,0,18.4µM
COc1cc(-c2nc3cnccn3c2Nc2ccc(C)cc2)ccc1O,0,?,0,?,16µM,?
C(=C\c1ccnc2ccccc12)/c1ccnc2ccccc12,0,18µM,0,-,-,?
COc1ccccc1CNC(=O)CCCn1c(=O)c2ccccc2n(Cc2ccccc2F)c1=O,0,7.3µM,0,-,-,9.2µM
CN(Cc1ccco1)S(=O)(=O)c1nnc(NC(=O)c2cccc(Cl)c2)s1,0,?,0,?,0,?
CC(C)C[C@H]1CNC(=S)N1C[C@H]1CCCN1C[C@H](CC(C)C)N1C[C@H](Cc2ccccc2)N(CCc2ccccc2)C1=S,0,21µM,?,?,0,?
Cn1nnnc1SCc1ccc([N+](=O)[O-])cc1,0,0,0,0,0,0
CC(=O)Nc1ccccc1-c1nc2cc(C#N)c(C#N)cc2[nH]c1=O,0,21µM,?,0,0,21µM
FC(F)(F)c1ccccc1-c1nc(NCc2cccs2)c2ccccc2n1,-,0,-,-,-,?
O=[N+]([O-])c1ccc(N2CCN(CCOc3nonc3-c3ccccc3)CC2)c(Cl)c1,0,?,0,0,0,29µM
COc1ccc2nc(NC(=O)c3nc(S(=O)(=O)Cc4ccccc4)ncc3Cl)sc2c1,10µM,1.3µM,7.9µM,-,-,1µM
COc1ccc(CC(=O)OCC(=O)NC2CCCCC2)cc1OC,0,0,0,0,0,0
O=C1N(CC(=O)N2CCc3ccccc32)CCN1Cc1ccccc1Cl,0,?,0,0,0,0
CCCSCCCNC(=O)C1CCCN(c2nn3cc(-c4ccc(OC)cc4)nc3s2)C1 (stereo not drawn),0,13µM,0,-,-,21µM
CCCCc1nc(NCCN2CCOCC2)c(C#N)c2c1COC(C)(C)C2,0,?,0,0,0,0
Cc1ccc2nc(SCC(=O)Nc3ccc(F)cc3F)nc(=O)n2c1,0,0,0,0,0,0
CCOC(=O)C1CCCN(c2nc3ccccc3nc2C(C#N)C(=O)OCCOC)C1 (stereo not drawn),0,20.6µM,0,0,0,?
COc1ccc(C2CC(=O)c3c([nH]c(C(=O)OC4CCCCCC4)c3C)C2)cc1OC (stereo not drawn),0,4.6µM,0,-,-,3.7µM
Brc1ccc(/C=N/Nc2ccccn2)cc1,0,0,?,0,0,0
Cc1ccccc1C(=O)Nc1c2c(nc3ccccc13)CCCC2,0,0,0,0,0,0
CC(=O)c1c(C)[nH]c(-c2ccccc2)nc1=S,0,?,0,0,0,0
CN(CC(=O)Nc1ccccc1Cl)C(=O)COC(=O)CSc1ccc(Cl)cc1,0,0,0,0[9.24 µM],0,0
COc1ccc2c(c1)nc(N)n2Cc1ccccc1,0,?,0,0,0,?
Cc1ccc(CNC(=O)c2c(C)oc3ncnc(N4CCOCC4)c23)cc1,0,0,0,-,-,0
Cc1nc(-c2ccc(S(=O)(=O)N(Cc3ccccc3)C(C)C)cc2)co1,0,15µM,0,-,-,?
COC(=O)c1ccc2nc(-c3ccc(C#N)cc3)c(Cc3cccc(F)c3)n2c1,0,18µM,0,0,0,15µM
O=C1c2[nH]nc(-c3ccccc3O)c2C(c2cccc(O)c2)N1Cc1ccco1 (stereo not drawn),0,?,?,0,?,?

# Bioassay records: PubChem BioAssay, National Center for Advancing Translational Sciences (NCATS)
